AMA1 RON2 block – inhibitors of Plasmodium falciparum AMA1-RON2 interaction; AlphaScreen AMA1-biotinylated RON2 peptide binding; Potency, µM (highest dose often 58.2 µM), most hits filed as inhibitors; 360,000 tested, 0.2% active; AID 720542; also: nearly all actives have a fitted effect of over 45% in size
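AMA1 (3D7) with his tag at 25 nM final met compounds first, then biotinylated RON2 peptide at 25 nM; detection used donor plus acceptor beads, 10 µg/mL apiece, read by AlphaScreen after 30 min at room temperature.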
AmpC no deterg – blocks E. coli AmpC beta-lactamase in detergent-free assay; AmpC nitrocefin hydrolysis, absorbance 480 nm, 0.0001% Triton; 330,000 tested, 0.52% active; Potency, µM (series often up to 57.1 µM), usual class: inhibitors; P00811; also: nearly all actives have a fitted effect of over 20% in size
Target sequence (P00811 whole entry, looked up): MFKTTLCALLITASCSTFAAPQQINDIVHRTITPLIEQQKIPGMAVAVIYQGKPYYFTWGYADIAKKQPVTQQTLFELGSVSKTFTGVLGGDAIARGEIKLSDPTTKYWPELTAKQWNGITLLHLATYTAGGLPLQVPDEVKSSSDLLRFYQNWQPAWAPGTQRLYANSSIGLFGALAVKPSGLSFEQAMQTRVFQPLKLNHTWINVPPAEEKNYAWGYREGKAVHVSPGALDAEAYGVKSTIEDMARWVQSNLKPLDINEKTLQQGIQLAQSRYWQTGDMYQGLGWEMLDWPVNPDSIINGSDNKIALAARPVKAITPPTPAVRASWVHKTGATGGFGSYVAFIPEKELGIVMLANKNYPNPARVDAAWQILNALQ
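AmpC (5.3 nM in the dispensed reagent) in 20 mM phosphate pH 7.0 with 0.01% (detergent screen) or 0.0001% Triton X-100 was preincubated with compounds for 15 min at room temperature. Nitrocefin was then added from an 800 uM solution, and hydrolysis was followed at 480 nm.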
SARS PLP yeast – inhibitors of SARS-CoV papain-like protease in yeast | S. cerevisiae expressing SARS-CoV PLpro, growth rescue | Potency, µM (series often up to 32.9 µM), actives largely listed as activators | 330,000 tested, 0.19% active; calls by dose curve; also: nearly all actives have a fitted effect of over 55% in size
CHX counter – affects cycloheximide protein synthesis inhibition readout, counter-screen | cell reporter, cycloheximide protein synthesis inhibition counterscreen | max response, % | 300,000 tested, 12% active | AID 2314; in the data active = max response mostly above about 13%, no sharp cut-off; inactive = mostly below about 14%; also: read at 38.3 µM for the half of the compounds with a filed dose
Shiga toxin inh – blocks Shiga toxin action in Vero cells | inhibition, % at 38.7 µM | 290,000 tested, 9.2% active | Vero cells, Shiga toxin protein synthesis inhibition reporter | AID 2315; in the data active = inhibition mostly above about 28%, no sharp cut-off; inactive = mostly below about 43%
AmpC detergent – AmpC beta-lactamase inhibition with detergent present; AID 485294; 370,000 tested, 0.041% active; AmpC hydrolysis of nitrocefin, absorbance 480 nm, 0.01% Triton; Potency, µM (titrated, usually from 114 µM), most hits filed as inhibitors; also: nearly all actives have a fitted effect of over 25% in size
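AmpC (5.3 nM in the dispensed reagent) in 20 mM phosphate pH 7.0 with 0.01% (detergent screen) or 0.0001% Triton X-100 was preincubated with compounds for 15 min at room temperature. Nitrocefin was then added from an 800 uM solution, and hydrolysis was followed at 480 nm.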
A number is an active result; [ ] = remark or other dose. The entries come from a sample that favours hits as a whole. Unless noted, calls follow the shape of the dose curve; as a rule, active = well fitted curve in the direction sought with a large enough effect; inconclusive = small, poorly fitted or top-dose-only effect, or another doubt; inactive = no such curve, though single readings can be large; an effect the other way counts as inactive or inconclusive.

How did CCC(C)(C)NCC(=O)Nc1ccc(OC(F)(F)F)cc1 do in these assays?
AMA1 RON2 block: inactive; AmpC no deterg: inactive; SARS PLP yeast: inactive; CHX counter: 15; Shiga toxin inh: inactive; AmpC detergent: inactive

How did COc1cccc(C(c2nnnn2Cc2ccco2)N2CCN(c3cccc(C)c3C)CC2)c1OC (centres undefined) do in these assays?
AMA1 RON2 block: inactive; AmpC no deterg: inactive; SARS PLP yeast: inactive; CHX counter: inactive; Shiga toxin inh: 58.4; AmpC detergent: inactive

What do the screens show for `Cc1ccc(O)c(-c2cc(C(F)(F)F)[nH]n2)c1`?
AMA1 RON2 block: inactive; AmpC no deterg: inactive; SARS PLP yeast: inactive; CHX counter: inactive; Shiga toxin inh: inactive; AmpC detergent: inactive

How did Nc1nnc(CSCc2ccccc2)s1 do in these assays?
AMA1 RON2 block: inactive; AmpC no deterg: inactive; SARS PLP yeast: inactive; CHX counter: inactive; Shiga toxin inh: inactive; AmpC detergent: inconclusive

How did CCCS(=O)(=O)N1CCC(C(=O)N2CCC3(CC2)OCCO3)CC1 do in these assays?
AMA1 RON2 block: inactive; AmpC no deterg: inactive; SARS PLP yeast: inactive; CHX counter: inactive; Shiga toxin inh: inactive; AmpC detergent: inactive

How did Oc1c(/C=C/C=C/C=Nc2ccccc2)sc(=S)n1Cc1ccccc1 do in these assays?
AMA1 RON2 block: inactive; AmpC no deterg: 12.6µM; SARS PLP yeast: inactive; CHX counter: 25.2; Shiga toxin inh: 71.9; AmpC detergent: inactive

Results for CCOC(=O)N1CCN(CC(O)COc2c(C)cc(C)cc2C)CC1 (centres undefined) ?
AMA1 RON2 block: inactive; AmpC no deterg: inactive; SARS PLP yeast: inactive; CHX counter: inactive; Shiga toxin inh: inactive; AmpC detergent: inactive

Results for Cc1ccc(-c2noc(-c3cc(-c4ccc(F)cc4)n[nH]3)n2)cc1 ?
AmpC detergent: inactive

How did COCCNc1nnc(SC(C)C(=O)Nc2ccc(-c3nc4ccc(C)cc4s3)cc2)s1 (centres undefined) do in these assays?
AMA1 RON2 block: inactive[11.6 µM]; AmpC no deterg: inactive; SARS PLP yeast: inactive; CHX counter: 28.2; Shiga toxin inh: 93.2; AmpC detergent: inactive

Results for CCCCn1c(=O)c(C(=O)Nc2ccccc2F)c(O)c2ccccc21 ?
AMA1 RON2 block: inactive; AmpC no deterg: inactive; SARS PLP yeast: inactive; CHX counter: inactive; AmpC detergent: inactive

Results for CC1(C)OC(=O)N(c2ccccc2)C12C=Cc1c(ccc3ccccc13)O2 (centres undefined) ?
AMA1 RON2 block: inactive; AmpC no deterg: inactive; SARS PLP yeast: inactive; CHX counter: inactive; Shiga toxin inh: inactive; AmpC detergent: inactive

How did C/C(=N\NC(=O)CSCc1ccc(Cl)cc1)c1ccc(NC(=O)c2ccccc2)cc1 do in these assays?
AMA1 RON2 block: inactive; AmpC no deterg: inactive; SARS PLP yeast: inactive; CHX counter: 23; Shiga toxin inh: inactive; AmpC detergent: inactive

Results for Cn1ccnc1SCC(=O)c1ccc(C#N)cc1 ?
AMA1 RON2 block: inactive; AmpC no deterg: inactive; SARS PLP yeast: inactive; CHX counter: inactive; Shiga toxin inh: inactive; AmpC detergent: inconclusive

How did COc1cc(/C=C2\NC(=S)NC2=O)ccc1OCc1cccc(C(=O)O)c1 do in these assays?
AMA1 RON2 block: inactive; AmpC no deterg: inactive; SARS PLP yeast: inactive; CHX counter: 79; Shiga toxin inh: 102; AmpC detergent: inactive

What do the screens show for `O=C(NCc1cccs1)c1cc(C2CC2)on1`?
AMA1 RON2 block: inactive; AmpC no deterg: inactive; SARS PLP yeast: inactive; CHX counter: 22; Shiga toxin inh: 64; AmpC detergent: inconclusive

How did CCOc1ccc2c(c1)C(C)=CC(C)(C)N2C(=O)Nc1ccccc1 do in these assays?
AMA1 RON2 block: inactive; AmpC no deterg: inactive; SARS PLP yeast: inactive; CHX counter: 29; Shiga toxin inh: inactive; AmpC detergent: inconclusive

Results for CCCCCc1nc2ccccc2c(=O)n1-c1ccccc1[N+](=O)[O-] ?
AMA1 RON2 block: inactive; AmpC no deterg: inactive; SARS PLP yeast: inactive; CHX counter: inactive; Shiga toxin inh: inactive; AmpC detergent: inactive

Results for Cc1occc1C(=O)N/N=C/c1ccc2c(c1)OCO2 ?
AMA1 RON2 block: inactive; AmpC no deterg: inactive; SARS PLP yeast: inactive; CHX counter: 25.9; Shiga toxin inh: 67.2; AmpC detergent: inactive

What do the screens show for `CC(=O)c1cccc(NC(=O)C(=O)Nc2cccc3ccccc23)c1`?
AMA1 RON2 block: inactive; AmpC no deterg: inactive; SARS PLP yeast: inactive; CHX counter: 22.3; Shiga toxin inh: 31.9; AmpC detergent: inactive

How did COc1cccc(-c2cc(C(=O)Nc3ccccc3SC)no2)c1 do in these assays?
AMA1 RON2 block: inactive; AmpC no deterg: inactive; SARS PLP yeast: inactive; CHX counter: 36.2; Shiga toxin inh: 34.8; AmpC detergent: inconclusive

What do the screens show for `Cc1ccc(NC(=O)C(Nc2ccccc2)c2ccccc2)cc1` (centres undefined)?
AMA1 RON2 block: inactive; AmpC no deterg: inactive; SARS PLP yeast: inactive; CHX counter: inactive; Shiga toxin inh: inactive; AmpC detergent: inactive

What do the screens show for `CCCCN(C(=O)c1sc2nc3n(c(=O)c2c1C)CCC3)c1c(N)n(CC(C)C)c(=O)[nH]c1=O`?
AMA1 RON2 block: inactive; AmpC no deterg: inactive; SARS PLP yeast: inactive; AmpC detergent: inconclusive

Results for Cc1cc(C)c(NC(=O)COC(=O)C2=COCCO2)c(C)c1 ?
AMA1 RON2 block: inactive

Results for O=C(Nc1ccccc1Br)C(=O)N1CCCC1 ?
AMA1 RON2 block: inactive; AmpC no deterg: inactive; SARS PLP yeast: inactive; CHX counter: 40.0; Shiga toxin inh: active; AmpC detergent: inactive

Results for Cc1cc(O)c(-c2ccno2)cc1Cl ?
AMA1 RON2 block: inactive; AmpC no deterg: inactive; SARS PLP yeast: inactive; CHX counter: inactive; Shiga toxin inh: inactive; AmpC detergent: inactive

How did CCN1C(=O)c2ccc(C(=O)Nc3cccc(C(=O)O)c3)cc2C1=O do in these assays?
AMA1 RON2 block: inactive; AmpC no deterg: inactive; SARS PLP yeast: inactive; CHX counter: 20; Shiga toxin inh: 48; AmpC detergent: inactive

Results for Cc1cccc(CSCc2nnc(N)s2)c1 ?
AMA1 RON2 block: inactive; AmpC no deterg: inactive; SARS PLP yeast: inactive; CHX counter: 19; Shiga toxin inh: 39; AmpC detergent: inactive

Results for CCC(=O)N1CCN(c2ccc(NC(=O)c3cccs3)cc2)CC1 ?
AMA1 RON2 block: inactive; AmpC no deterg: inactive; SARS PLP yeast: inactive; CHX counter: 15; Shiga toxin inh: 68; AmpC detergent: inactive

How did CC(=O)NCCNC(=O)CNC(=O)c1ccc(Cl)cc1 do in these assays?
AMA1 RON2 block: inactive; AmpC no deterg: inactive; SARS PLP yeast: inactive; CHX counter: inactive; Shiga toxin inh: inactive; AmpC detergent: inactive

How did Cc1ccc(OCCOCCOc2cccc3cccnc23)c(Br)c1 do in these assays?
AMA1 RON2 block: inactive; AmpC no deterg: inactive; SARS PLP yeast: inactive; CHX counter: inactive; Shiga toxin inh: inactive; AmpC detergent: inactive

What do the screens show for `O=C(O)CSc1nnc(-c2ccc3c(c2)OCO3)o1`?
AMA1 RON2 block: inactive; AmpC no deterg: inactive; SARS PLP yeast: inactive; CHX counter: inactive; Shiga toxin inh: inactive; AmpC detergent: inactive

How did COc1cc(O)oc1C=Nc1ccc(Cl)cc1Cl do in these assays?
AMA1 RON2 block: inactive; AmpC no deterg: inactive; SARS PLP yeast: inactive; CHX counter: 28; Shiga toxin inh: 35; AmpC detergent: inactive

High-throughput results deposited in PubChem by National Center for Advancing Translational Sciences (NCATS).
